The text below walks through data of publication PMC5540273 (PLoS ONE, 2017).

Some test systems named below: FYN; GAK; GRK1; GRK4; GRK7; GSK3A; GSK3B; HCK; HIPK1; HIPK2; HIPK3; HIPK4; HPK1; HUNK; ICK; IGF1R.
Details in all cases: concentration: 1 μM,replicates: in singlicate; n = 1
A further assay deals with T1, GCN2(Kin.Dom.2,S808G).
T1 construct: gene EIF2AK4

The subject of another assay is T2, GRK2.
T2 construct: gene ADRBK1

The next assay has as its system T3, GRK3.
T3 construct: gene ADRBK2

Another assay concerns T4, HASPIN.
T4 construct: gene GSG2

Each structure is given as a SMILES string.
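Note: KINOMEscan kinase panel screen.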

For the molecule `Cc1ccc(C(=O)Nc2ccc(Oc3ccc4nc(NC(=O)C5CC5)cn4c3)c(F)c2)c(=O)n1-c1ccccc1`, the “%Inh” value in the assay with FYN worked out at 31%; in the assay on GAK it was 0%; in the assay on GCN2(Kin.Dom.2,S808G), 72%; in the assay on GRK1, 0%; in the assay on GRK2 it was 0%; in the assay on GRK3, 0%. Also, the “%Inh” value came to 13% with GRK4; 0% with GRK7; 39% in the assay on GSK3A; 0% in the assay with GSK3B; 0% with HASPIN; 96.6% in the assay on HCK. The “%Inh” value in the assay on HIPK1 is 29%; with HIPK2 it was 0%; in the assay with HIPK3 it was 0%; in the assay on HIPK4, 72%; in the assay on HPK1 it was 56%; with HUNK, 22%. The “%Inh” value in the assay on ICK and with IGF1R was 0% in each case.

As for `Cl.Nc1n[nH]c2cc(-c3ccccn3)ccc12` [GSK2189892], the “%Inh” value with FYN, in the assay on GAK, in the assay with GCN2(Kin.Dom.2,S808G), in the assay on GRK1, in the assay with GRK2 and in the assay with GRK3 was 0% throughout. For the same molecule, the “%Inh” value in the assay on GRK4 worked out at 0%; with GRK7, 0%; with GSK3A, 4%; in the assay with GSK3B, 0%; with HASPIN, 38%; in the assay with HCK, 0%. Moreover, the “%Inh” value in the assay on HIPK1 is 2%; with HIPK2, 0%; with HIPK3 it was 5%; in the assay on HIPK4, 0%; with HPK1, 38%; with HUNK, 0%. For the same molecule, the “%Inh” value is 0% with ICK and 5% in the assay on IGF1R.

With `CCOC(=O)N1CCC(n2cnc(-c3ccc(F)cc3)c2-c2ccnc(N)n2)CC1` [SB-219952], the “%Inh” value came to 0% with FYN; 59% in the assay on GAK; 44% with GCN2(Kin.Dom.2,S808G); 0% in the assay on GRK1; 8% in the assay with GRK2; 0% in the assay on GRK3. Further, the “%Inh” value in the assay with GRK4 is 32%; in the assay with GRK7, 20%; with GSK3A it was 0%; with GSK3B, 37%; in the assay on HASPIN, 0%; in the assay with HCK, 0%. In addition, the “%Inh” value is 37% in the assay with HIPK1; 17% in the assay on HIPK2; 15% in the assay on HIPK3; 0% in the assay with HIPK4; 5% in the assay on HPK1; 0% in the assay with HUNK. For the same molecule, the results for the “%Inh” value in the assay on ICK and with IGF1R were 70% and 0%, respectively.

Turning to `Cl.Cl.NC[C@H](CC1CCCCC1)NC(=O)c1ccc(-c2ccnc3[nH]ccc23)s1` [GSK1581428], the “%Inh” value in the assay with FYN is listed as 17%; with GAK, 87%; in the assay with GCN2(Kin.Dom.2,S808G), 0%; with GRK1, 93.6%; in the assay with GRK2, 55%; in the assay on GRK3 it was 77%. The “%Inh” value was 91.9% with GRK4; 96.2% with GRK7; 0% with GSK3A; 9% with GSK3B; 88% in the assay with HASPIN; 0% in the assay with HCK. The “%Inh” value in the assay with HIPK1 amounted to 98.7%; with HIPK2, 96.1%; in the assay on HIPK3, 98.9%; with HIPK4, 94.2%; in the assay with HPK1, 78%; in the assay with HUNK, 0%. The “%Inh” value is recorded as 11% in the assay on ICK and 0% with IGF1R.

For `CS(=O)(=O)Nc1ccc(-c2ccnc3[nH]ccc23)cc1` [GSK993273], the “%Inh” value in the assay with FYN amounted to 0%; in the assay on GAK, 26%; with GCN2(Kin.Dom.2,S808G), 0%; with GRK1 it was 18%; in the assay on GRK2, 0%; in the assay on GRK3, 22%. The “%Inh” value with GRK4 is 71%; with GRK7, 76%; in the assay with GSK3A, 0%; in the assay on GSK3B it was 17%; in the assay on HASPIN it was 78%; in the assay with HCK it was 0%. Further, the “%Inh” value with HIPK1 worked out at 56%; in the assay on HIPK2 it was 8%; in the assay with HIPK3, 73%; in the assay on HIPK4 it was 34%; in the assay with HPK1, 38%; with HUNK, 0%. For the same molecule, the results for the “%Inh” value with ICK and in the assay on IGF1R were 6% and 2%, respectively.

For the molecule `Cn1cc(-c2cccc3c(N)c(C(N)=O)nnc23)cn1`, the “%Inh” value in the assay with FYN is 1%; in the assay with GAK it was 36%; in the assay on GCN2(Kin.Dom.2,S808G), 16%; in the assay on GRK1 it was 23%; with GRK2, 7%; with GRK3, 0%. The “%Inh” value turned out to be 40% in the assay on GRK4; 36% in the assay with GRK7; 7% in the assay on GSK3A; 20% with GSK3B; 96.5% in the assay with HASPIN; 13% in the assay with HCK. The “%Inh” value with HIPK1 is 68%; with HIPK2 it was 62%; in the assay with HIPK3, 67%; in the assay on HIPK4, 18%; in the assay on HPK1 it was 0%; in the assay on HUNK, 0%. The “%Inh” value came out at 24% with ICK and 0% with IGF1R.

Consider `C[C@@H]1CNc2c(sc3ccc4nc(-c5ccc(O)cc5)ccc4c23)C(=O)N1`, for which the “%Inh” value in the assay on FYN was 4%; in the assay with GAK it was 0%; in the assay on GCN2(Kin.Dom.2,S808G) it was 12%; in the assay on GRK1 it was 41%; in the assay on GRK2 it was 0%; in the assay with GRK3, 0%. Further, the “%Inh” value in the assay with GRK4 was 28%; in the assay on GRK7, 24%; in the assay on GSK3A, 9%; with GSK3B it was 0%; with HASPIN it was 48%; in the assay on HCK it was 35%. Further, the “%Inh” value stood at 41% in the assay on HIPK1; 46% in the assay on HIPK2; 21% with HIPK3; 0% in the assay on HIPK4; 6% with HPK1; 5% in the assay on HUNK. Besides, the “%Inh” value in the assay with ICK and with IGF1R was 0% throughout.

For the molecule `CN(c1cccc(CNc2nc(Nc3ccc4c(c3)CC(=O)N4)ncc2C(F)(F)F)c1)S(C)(=O)=O`, the “%Inh” value in the assay with FYN turned out to be 0%; with GAK, 33%; in the assay with GCN2(Kin.Dom.2,S808G), 10%; in the assay on GRK1 it was 25%; with GRK2, 0%; in the assay with GRK3, 0%. The “%Inh” value with GRK4 is reported as 19%; in the assay on GRK7, 0%; in the assay with GSK3A it was 35%; in the assay on GSK3B, 0%; in the assay on HASPIN, 0%; in the assay on HCK, 0%. Moreover, the “%Inh” value in the assay with HIPK1 is 39%; in the assay on HIPK2 it was 11%; with HIPK3 it was 0%; with HIPK4, 14%; in the assay on HPK1 it was 19%; in the assay on HUNK it was 0%. In addition, the “%Inh” value in the assay with ICK was found to be 0%; in the assay with IGF1R, 34%.

`Cn1ccc2ncnc(Oc3ccc(NC(=O)Nc4cnn(C(C)(C)C)c4)c(Cl)c3)c21`: the “%Inh” value came out at 0% with FYN; 0% with GAK; 23% with GCN2(Kin.Dom.2,S808G); 18% with GRK1; 2% in the assay on GRK2; 6% with GRK3. Also, the “%Inh” value in the assay with GRK4 was 3%; in the assay on GRK7, 0%; with GSK3A, 14%; in the assay with GSK3B it was 0%; in the assay with HASPIN, 35%; in the assay on HCK, 33%. Further, the “%Inh” value was determined as 26% in the assay with HIPK1; 16% in the assay with HIPK2; 0% with HIPK3; 1% in the assay with HIPK4; 5% in the assay with HPK1; 0% with HUNK. The “%Inh” value in the assay on ICK is 0%; in the assay on IGF1R, 25%.

For the molecule `N#Cc1cccc(C(=O)NC2CCN(c3ccnc(Nc4ccc(F)cc4)n3)C2)c1` (centres unmarked) [GSK1379708], the “%Inh” value came to 30% in the assay with FYN; 0% in the assay with GAK; 9% with GCN2(Kin.Dom.2,S808G); 0% in the assay with GRK1; 0% with GRK2; 0% in the assay on GRK3. Also, the “%Inh” value in the assay on GRK4 stood at 2%; in the assay on GRK7, 0%; with GSK3A, 0%; in the assay on GSK3B, 0%; with HASPIN it was 0%; in the assay with HCK, 0%. Besides, the “%Inh” value is given as 0% in the assay on HIPK1; 3% with HIPK2; 0% with HIPK3; 0% in the assay with HIPK4; 40% with HPK1; 7% in the assay with HUNK. Moreover, the “%Inh” value with ICK and with IGF1R was 0% throughout.
